Test results from PubChem BioAssay (NCATS).
Results filed as inconclusive are left out. Activity calls are given as the source filed them. Calls follow the shape of the dose curve; as a rule, active = well fitted inhibition curve with a large enough effect; inconclusive = small, poorly fitted or top-dose-only effect; inactive = flat fitted curve, though single readings scatter.

Columns and labels:
Assay in all cases: Cytotoxic Profiling of Annotated Libraries Using Quantitative High-Throughput Screening (AID 1296008); also: nearly all actives have a fitted effect of over 60% in size
Settings in all cases: Five cell lines viability, CellTiter-Glo ATP luminescence, 48-72 h; max response: stronger effect = lower value
CRL-7250 = normal cell line; test system: CRL-7250
Outline: (§1)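 Cytotoxicity was measured as CellTiter-Glo ATP luminescence, read after 10 min at room temperature. Compound treatment of the cells lasted 48 or 72 hr at 37 degrees Celsius in a qHTS format.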

HaCat = test system: HaCat
Outline: as §1

KB-3-1 = test system: KB-3-1
Outline: as §1

NIH3T3 = test system: NIH3T3
Outline: as §1
% is scaled to controls: 0 for no effect and ±100 for the full control effect; potency is read from the fitted curve at half-maximal effect.

Cn1nc(C(C)(C)C)cc1C(=O)N[C@@H](Cc1cccc(Cl)c1)C(=O)NCC#N
inactive: outcome (CRL-7250) | max response (HaCat) -0.262% | max response (KB-3-1) 0.545% | outcome (NIH3T3)

C/C=C(\C)C(=O)OC1C(C)C2(O)C(C=C(CO)CC3(O)C(=O)C(C)=CC32)C2C(C)(C)C12OC(=O)C(C)C (stereo not drawn)
inactive: max response (CRL-7250) -36% | max response (HaCat) -1.92% | max response (KB-3-1) -0.0958% | max response (NIH3T3) 1.03%

C=C1CCC2[C@](C)(CCC[C@@]2(C)C=O)[C@H]1CC/C(C)=C/CO (stereo partly drawn)
inactive: max response (CRL-7250) 2.68% | max response (HaCat) 2.96% | outcome (KB-3-1) | max response (NIH3T3) 1.76%

CC(O)(C(=O)C1CC1(CO)COC1OC(CO)C(O)C(O)C1O)C1C(O)CC2C3CC=C4CC(O)CC(O)C4(C)C3C(O)CC21C (stereo not drawn)
active: Potency (CRL-7250) 0.432 µM | Potency (HaCat) 1.72 µM | Potency (KB-3-1) 0.769 µM
inactive: max response (NIH3T3) 0.504%

CN1CCc2cc3c(cc2C(=O)Cc2cc4c(cc2C1)OCO4)OCO3
inactive: outcome (CRL-7250) | max response (HaCat) -8.11% | outcome (KB-3-1) | outcome (NIH3T3)

Cn1c(SCC(=O)N2CCC[C@H]2C(=O)Nc2ccccc2-c2ccccc2)nc2ccccc21
inactive: outcome (CRL-7250) | max response (HaCat) -3.91% | max response (KB-3-1) 7.08% | max response (NIH3T3) -3.15%

C=C[C@H](/C=C\c1ccc(O)cc1)c1ccc(O)cc1
inactive: max response (CRL-7250) -3.27% | max response (HaCat) 1.54% | max response (KB-3-1) -11.7% | outcome (NIH3T3)

COC(=O)c1ccc(N2CCN(C)CC2)c(NC(=O)c2cccc(OC)c2)c1
inactive: max response (CRL-7250) -14.2% | max response (HaCat) -1.79% | max response (KB-3-1) -6.24% | max response (NIH3T3) 3.28%

C/C=C(\C)C(=O)OC1C(C)C2(O)C(C=C(CO)CC3(O)C(=O)C(C)=CC32)C2C(C)(C)C12OC(C)=O (stereo not drawn)
inactive: max response (CRL-7250) -19.7% | max response (HaCat) -5.6% | max response (KB-3-1) 3.13% | max response (NIH3T3) -6.06%

CNS(=O)(=O)c1ccccc1Nc1nc(Nc2ccc(N3CCN(C)CC3)cc2OC)ncc1Br
active: Potency (CRL-7250) 1.64 µM | Potency (HaCat) 3.26 µM | Potency (KB-3-1) 4.61 µM | Potency (NIH3T3) 1.46 µM

CCC(C)/C=C(C)/C=C/C1=CC2=CC(=O)C3(C)OC(C)(O)C(C(=O)OC)C3C2=CO1 (stereo not drawn)
inactive: max response (CRL-7250) 2.86% | max response (HaCat) 4.73% | max response (KB-3-1) 0.0483% | max response (NIH3T3) -9.14%

C=CC1(C)CC(O)C(C(=C)C(=O)OC)C(O)C1C(=C)CO (stereo not drawn)
inactive: max response (CRL-7250) -28% | max response (HaCat) -2.8% | max response (KB-3-1) 0.16% | max response (NIH3T3) -4.78%

CCCc1cc(C)n(C)c(=O)c1CN(C)C(=O)c1cc(-c2ccc(N3CCN(C(C)C)CC3)nc2)cc2c1cnn2C(C)C
inactive: max response (CRL-7250) -1.11% | max response (HaCat) 1.32% | max response (KB-3-1) 4.77% | outcome (NIH3T3)

COc1cc(CCc2cc(NC(=O)c3ccc(N4CC(C)NC(C)C4)cc3)n[nH]2)cc(OC)c1 (stereo not drawn)
inactive: max response (HaCat) 4.79%
active: Potency (CRL-7250) 9.2 µM | Potency (KB-3-1) 11.6 µM | Potency (NIH3T3) 14.6 µM

CC(C)(C)OC(=O)c1ncn2c1C(C)(C)Nc1ccccc1-2
inactive: outcome (CRL-7250) | max response (HaCat) 2.2% | max response (KB-3-1) 0.574% | max response (NIH3T3) 0.0612%

N#Cc1cccc(C(=O)Nc2cc(-c3ccccc3)nn2-c2ccccc2)c1
inactive: max response (CRL-7250) 1.2% | max response (HaCat) 1.42% | max response (KB-3-1) -17% | max response (NIH3T3) -3.88%

Cc1ccc(S(=O)(=O)NCc2ccc(C(=O)NCCN(Cc3ccccc3)C(C)C)cc2)cc1
inactive: max response (CRL-7250) -10.1% | max response (HaCat) -19.3% | max response (KB-3-1) -24.2% | max response (NIH3T3) -5.87%

CC(=O)OC1C(OC(=O)c2ccccc2)C2C(C)(C)CCC(OC(C)=O)C2(C)C23CCC(C)(C2)C(=O)CC13 (stereo not drawn)
inactive: outcome (CRL-7250) | max response (HaCat) -16.6% | max response (KB-3-1) 6.15% | outcome (NIH3T3)

O=C(NC1CCC1)c1ccc(C#Cc2cccc(F)c2)nc1
inactive: max response (CRL-7250) -2.08% | max response (HaCat) -7.87% | max response (KB-3-1) 8.07% | max response (NIH3T3) -25.1%

C=CCCN1CCC2(CC1)CN(C(=O)c1c(F)cccc1F)c1ccc(Cl)cc12
inactive: outcome (CRL-7250) | max response (HaCat) -0.627% | outcome (KB-3-1) | outcome (NIH3T3)

C[C@@H]1C[C@H](C)CN(CCC(=O)Nc2ccc(Br)cc2)C1
inactive: max response (CRL-7250) -5.34% | max response (HaCat) -4.42% | max response (KB-3-1) -13.7% | max response (NIH3T3) -17.9%

COc1ccc(CNCc2cccc3ccccc23)cc1
inactive: outcome (CRL-7250) | max response (HaCat) -12.6% | max response (KB-3-1) 3.07% | max response (NIH3T3) -4.32%

O=c1[nH]cnc2c([C@@H]3N[C@H](CO)[C@@H](O)[C@H]3O)c[nH]c12
inactive: max response (CRL-7250) -8.88% | max response (HaCat) -34.4% | max response (KB-3-1) 7.13% | outcome (NIH3T3)

O=C(COc1ccc(C(=O)c2ccccc2)cc1)NC1CCN(Cc2ccccc2)CC1
active: Potency (CRL-7250) 8.2 µM
inactive: max response (HaCat) -11.4% | max response (KB-3-1) -23% | max response (NIH3T3) -2.94%

O=C(NCCN1CCN(c2cccc3c2OCCO3)CC1)c1ccc(F)cc1
inactive: max response (CRL-7250) 2.38% | max response (HaCat) -12.9% | max response (KB-3-1) -10.3% | max response (NIH3T3) 2.39%

O=C(c1ccc(Cl)cc1)N1CCN(c2ccnc3cc(Cl)ccc23)CC1
inactive: max response (CRL-7250) 3.03% | max response (HaCat) -18.2% | max response (KB-3-1) -24.7% | max response (NIH3T3) -1.68%

C=CC(C)(O)CC/C=C(/C)COC(=O)C(C)C1CCC(C)(C=C)O1 (stereo not drawn)
inactive: max response (CRL-7250) -27% | max response (HaCat) 3.72% | max response (KB-3-1) 8.61% | max response (NIH3T3) 0.167%

CN(C)c1ccnc2sc3c(=O)n(N4CCCCCC4)cnc3c12
inactive: max response (CRL-7250) -8.13% | max response (HaCat) 1.16% | max response (KB-3-1) 7% | max response (NIH3T3) 4.09%

C[C@@H]1O[C@@H](O[C@H]2CC[C@@]3(C)C(CC[C@]4(C)C3CC=C3[C@@H]5CC(C)(C)CC[C@]5(C(=O)O[C@@H]5O[C@H](CO)[C@@H](O)[C@H](O)[C@H]5O)CC[C@]34C)[C@]2(C)CO)[C@H](O)[C@H](O[C@@H]2O[C@H](CO)[C@@H](O)[C@H](O)[C@H]2O)[C@H]1O (stereo partly drawn)
inactive: max response (CRL-7250) 1.26% | max response (HaCat) -8.27% | outcome (KB-3-1) | max response (NIH3T3) -2.37%

COc1ccc(NC(=O)C2C[C@H](C)CC[C@H]2C(C)C)cc1 (stereo partly drawn)
inactive: outcome (CRL-7250) | max response (HaCat) -2.17% | outcome (KB-3-1) | max response (NIH3T3) -6.73%

CN(C)S(=O)(=O)c1ccc(NC(=S)N2CCC(C(O)(c3ccccc3)c3ccccc3)CC2)cc1
inactive: outcome (CRL-7250) | max response (HaCat) 3.08% | max response (KB-3-1) -18.9% | outcome (NIH3T3)

O=C(N[C@H]1CCC[C@H](CO)C1)C1CCN(c2nc3cc(Cl)c(-c4ccc(Cl)cc4)cc3o2)CC1
inactive: max response (CRL-7250) -0.419% | max response (HaCat) -4.31% | max response (KB-3-1) -14.3% | max response (NIH3T3) 0.931%

Cc1nc(N2CCN(C(=O)c3ccco3)CC2)c2c3c(sc2n1)CCCC3
inactive: max response (CRL-7250) -5.8% | max response (HaCat) 1.01% | max response (KB-3-1) -12.8% | max response (NIH3T3) 1.1%

CN(C)CC#CCCC(=O)C(O)(c1ccccc1)C1CCC1 (stereo not drawn)
inactive: max response (CRL-7250) 4.04% | max response (HaCat) 3% | max response (KB-3-1) 7.92% | max response (NIH3T3) -1.12%

C=C1C(=O)OC[C@@H]1C/C=C(\C)CC1CC(C)C(=O)O1 (stereo partly drawn)
inactive: max response (CRL-7250) -16.8% | max response (HaCat) 2.44% | outcome (KB-3-1) | max response (NIH3T3) -3.27%

C[C@H]1CC[C@@]2(OC1)O[C@H]1CC3C4CC[C@H]5C[C@@H](O)CC[C@]5(C)C4=CC(=O)[C@]3(C)[C@H]1[C@@H]2C (stereo partly drawn)
inactive: outcome (CRL-7250) | max response (HaCat) -3.38% | max response (KB-3-1) 0.81% | outcome (NIH3T3)

O=C(c1ccccn1)N(Cc1cccs1)C1(C(=O)NC2CCCCC2)CCCCC1
inactive: max response (CRL-7250) -5.83% | max response (HaCat) -24.4% | max response (KB-3-1) 7.82% | outcome (NIH3T3)

O=C(O)c1cccc(-c2ccc(-c3cn(C(=O)N4CCCCC4Cc4ccccc4)nn3)cc2)c1 (stereo not drawn)
inactive: max response (CRL-7250) 0.106% | max response (HaCat) -16.1% | max response (KB-3-1) 9.26% | max response (NIH3T3) -1.06%

O=C(NCC1(N2CCN(c3ccccc3)CC2)CCOCC1)c1cccnc1Sc1ccccc1
inactive: outcome (CRL-7250) | max response (HaCat) -2.8% | max response (KB-3-1) 1.24% | outcome (NIH3T3)

Cc1cc(OCCCS(C)(=O)=O)cc(C)c1-c1cccc(COc2ccc3c(c2)OCC3CC(=O)O)c1 (stereo not drawn)
inactive: max response (CRL-7250) -4.99% | max response (HaCat) 0.974% | max response (KB-3-1) -3.22% | outcome (NIH3T3)

CCC(C)C(=O)O[C@H]1[C@@H](OC(=O)c2ccoc2)C[C@](C)(O)[C@]23OC(C)(C)[C@H](C[C@H](OC(=O)c4ccoc4)[C@]12COC(C)=O)[C@H]3OC(C)=O (stereo partly drawn)
inactive: max response (CRL-7250) -11% | max response (HaCat) -1.74% | max response (KB-3-1) 3.34% | outcome (NIH3T3)

O=S(=O)(NCc1ccccn1)c1ccc(Br)c2ccccc12
inactive: max response (CRL-7250) -0.212% | max response (HaCat) 1.53% | max response (KB-3-1) 0.961% | max response (NIH3T3) -0.344%

Cn1cc(C2=C(c3coc4ccccc34)C(=O)NC2=O)c2cc(Br)ccc21
inactive: max response (CRL-7250) 2.54% | max response (HaCat) 3.32% | outcome (KB-3-1) | outcome (NIH3T3)

Cc1ccc(C2(C(=O)N3CCC(n4nc(-c5ccccc5)oc4=O)CC3)CC2)cc1
inactive: max response (CRL-7250) -18.3% | max response (HaCat) -7.48% | max response (KB-3-1) -8.37% | max response (NIH3T3) -1.74%

C/C(=C\CCC(C)C1=CCC2(C)OC3=C(CC12)C(=O)C(O)CC3)CO (stereo not drawn)
inactive: max response (CRL-7250) -17.6% | max response (HaCat) -38% | max response (KB-3-1) -18.5% | max response (NIH3T3) -0.114%

O=C(N[C@H](Cc1cscn1)C(=O)N[C@@H](CC1CCCCC1)[C@@H](O)[C@@H](O)C1CC1)c1nc2ccccc2[nH]1
inactive: max response (CRL-7250) 0.844% | max response (HaCat) -14.3% | max response (KB-3-1) -12.2% | max response (NIH3T3) -17.1%

CC(C)(CNC(=O)c1cccc(-c2noc(C(F)(F)F)n2)c1)c1coc(-c2ccccc2)n1
inactive: max response (CRL-7250) 1.16% | max response (HaCat) -1.63% | max response (KB-3-1) -6.73% | max response (NIH3T3) 4.1%
